According to PubChem BioAssay AID1259343 (VanderVen Lab, College of Veterinary Medicine, Cornell …, 2017):
About 2,900 (47%) of roughly 6,200 compounds were called active. So high a share suggests a set chosen from earlier hits. The list shows a part of the results. A number with no mark means an inactive call. Rule as the data show it: active = inhibition above about 50%; inactive = the rest.

Assay: Mycobacterium tuberculosis growth inhibition, primary screen (AID 1259343)
Conditions: inhibition: at 10 µM, active compounds read high; outcome: 10 uM

| Structure (SMILES) | inhibition |
| --- | --- |
| O=C(O)C1CCCN1S(=O)(=O)c1cccs1 (centres undefined) | -0.47% |
| Clc1ccc(CSc2nnc(-c3ccco3)o2)c(Cl)c1 | -6.93% |
| CN(C)CCCNc1ncnc2c1c(-c1ccccc1)cn2-c1ccc(Br)cc1 | 97.2% (active) |
| Oc1ccc(C2=CCN(c3nnc(Br)s3)CC2)cc1 | 95.1% (active) |
| CC(c1cccs1)N(C)C(=O)COc1ccc(F)cc1 (centres undefined) | 59.8% (active) |
| OC(c1ccc(Cl)c(F)c1)c1ncc(-c2cccc(F)c2)[nH]1 (centres undefined) | 36.1% |
| CCOC(=O)c1c(NC(=O)c2c(F)c(F)c(F)c(F)c2F)sc2c1CCN(c1ccc(Cl)nc1)C2 | 61.8% (active) |
| S=c1[nH]nc(COc2ccc(Cl)cc2)o1 | 91.8% (active) |
| Cc1cc(NC(=O)COc2ccc(Cl)cc2Cl)n(-c2nc(C)c(C)c(=O)[nH]2)n1 | -28.7% |
| Cn1cc(C(=O)Nc2cccc(C(F)(F)F)c2)c2[nH]c(=O)n(-c3ccc(F)cc3)c(=O)c21 | 24.6% |
| COCc1cc(C(=O)N2Cc3ccccc3N(C)CC2C)no1 (centres undefined) | -8.57% |
| CCOCCSc1nnc(C)c2cnn(-c3ccc(C)c(C)c3)c12 | 51.4% (active) |
| CCNC(=O)CSc1nnc(-c2ccccc2)o1 | 92.3% (active) |
| CC(C)(C)n1ncc(NCc2cccc3c2OCO3)c(Cl)c1=O | 27.4% |
| COc1ccc(-c2cc(N)ccc2OC(F)F)cc1 | 34.9% |
| NC(=S)Nc1cccc(Br)c1 | 32.7% |
| Cn1c(=NN=CC(Br)=Cc2ccccc2)sc2ccccc21 | 88.2% (active) |
| Cc1ccc(-c2c(C)nn3c(NCCc4ccccc4)cc(C)nc23)cc1 | -2.64% |
| O=C1NC(=NN=Cc2cccnc2)SC1Cc1ccc(SC(F)F)cc1 (centres undefined) | 35.2% |
| Cc1ccc(S(=O)(=O)NCC2COc3ccccc3C2)cc1F (centres undefined) | -9.55% |
| COCC(O)CN(C)C(=O)c1ccc(Oc2cccc(Br)c2)nc1 (centres undefined) | 85% (active) |
| c1ccc(CC[P+](c2ccccc2)(c2ccccc2)c2ccccc2)cc1 | 62.6% (active) |
| Fc1ccccc1Cc1noc(CN2CCCN(Cc3ccccc3F)CC2)n1 | 34% |
| Cc1ccc(F)c(OCc2nc(Cc3ccccc3F)no2)c1F | 81.3% (active) |
| CCCCCc1nnc(NC(=O)Cc2ccccc2)s1 | 89.6% (active) |
| Fc1ccccc1Cn1nnc(-c2ccc(Br)cc2)n1 | 94.7% (active) |

| Structure (SMILES) | inhibition |
| --- | --- |
| COc1ccc(Br)c(Cn2c(C)c(C(=O)NCc3ccccc3C(F)(F)F)sc2=O)c1 | 58.8% (active) |
| CC(C)CCNC(=O)Cc1csc(SCc2ccc(Cl)cc2)n1 | 68.8% (active) |
| CCCc1nnc(SCc2ccc(OCCC(C)C)cc2)n1N | 37.1% |
| CCCCc1ccc(NC(=O)CSc2nc3nc(C)cc(C)n3n2)cc1 | -36.7% |
| O=C(Nc1ccc2ccccc2n1)C1CC2CCC1C2 (centres undefined) | 45.8% |
| Cc1ccc(C(=O)NCC2CCCCC2)c(C2CCN(C(=O)c3ccccc3)CC2)n1 | 31.2% |
| Cn1nccc1CNC(=O)c1ccc(COc2cc(Cl)ccc2Cl)o1 | 35% |
| COC(=O)c1ccc(CN(Cc2ccc(C)o2)C2CC2)o1 | 66.2% (active) |
| CCC(NC(=O)Nc1ccc(-c2csnn2)cc1)c1nccs1 (centres undefined) | -4.07% |
| O=C(NS(=O)(=O)c1ccccc1F)c1ccc2c(c1)OCO2 | 98.4% (active) |
| COc1cccc(Oc2cncnc2-c2ccc(OC)cc2O)c1 | 76.5% (active) |
| CCCc1cc(C(=O)N2C[C@H]3CC=C(C)C[C@H]3C2)ccn1 | 76% (active) |
| CS(=O)(=O)c1nc(-c2cccs2)cc(C(F)(F)F)n1 | 101% (active) |
| COc1ccc(C(=O)NC(C)c2ccc(Cl)cc2Cl)cc1 (centres undefined) | 55.6% (active) |
| C#CCN(CC=C)Cc1nc(-c2ccc(Cl)cc2)oc1C | 14.8% |
| CCOc1ccc(-c2ccc(=O)n(Cc3cc(C)ccc3C)n2)cc1 | -12.8% |
| CN=c1scc(-c2ccccc2)n1N=Cc1ccccc1Br | 6.14% |
| Cc1cc(=O)[nH]c(-n2nc(C)cc2NC(=O)c2ccccc2C)n1 | 101% (active) |
| CC(=O)Oc1ccc(N2C(=O)c3cccc4c([N+](=O)[O-])ccc(c34)C2=O)cc1 | 36.4% |
| CCN1CCc2c(sc(NC(=O)c3ccc([N+](=O)[O-])cc3)c2-c2nc3ccccc3s2)C1 | 42.7% |
| Fc1ccc(Cn2nnc3c(SCc4ccccc4)ncnc32)cc1 | 93.4% (active) |
| CCc1c(C)nc(-c2cccc(C(F)(F)F)c2)nc1N1CCNCC1 | 33.2% |
| O=C1NC(=S)SC1=Cc1c(F)cccc1F | 74.2% (active) |
| CNS(=O)(=O)Cc1ccc(CNc2ccc(C(F)(F)F)cn2)cc1 | 50.3% (active) |
| OC(C#Cc1ccccc1)C#CC(O)(c1ccccc1)c1ccccc1 (centres undefined) | -2.57% |
| Cc1cc(C(=O)N2CCC(N3CCCC(C(=O)N4CCOCC4)C3)CC2)no1 (centres undefined) | -0.96% |

| Structure (SMILES) | inhibition |
| --- | --- |
| O=S(=O)(/C=C/c1ccc(Cl)cc1)Oc1ccc(F)c(F)c1 | 92.7% (active) |
| C=CCc1cc([N+](=O)[O-])ccc1O | 101% (active) |
| CC(NC(=O)c1cccs1)c1ccc(Cl)s1 (centres undefined) | -37.7% |
| COc1ccccc1CNc1nccn(-c2cccc(C)c2)c1=O | 12.8% |
| NC(=S)Nc1ccc(F)c(Cl)c1 | 4.04% |
| Cc1c(CN2CCCC(C(=O)Nc3cccc(-n4cccn4)c3)C2)[nH]c2ccccc12 (centres undefined) | 35.5% |
| O=C(c1ccc(C(F)(F)F)c(F)c1)N1CCC(Cc2ccc(F)cc2)CC1 | 87% (active) |
| COc1ccccc1N1C(=O)CC(SC(N)=N/N=C(C)\C=C\c2ccc(N(C)C)cc2)C1=O (centres undefined) | -2.66% |
| Oc1ccccc1OCc1nc2ccccc2s1 | 54.7% (active) |
| N#CC(=Cc1ccccc1I)c1nc(-c2ccccc2)cs1 | 10.6% |
| Cc1ccc(-n2ncc3c(C)nn(Cc4ccccc4F)c(=O)c32)c(C)c1 | 37.1% |
| CC(C(=O)Nc1ccccc1Cl)N1CCCC1c1ccsc1 (centres undefined) | 3.58% |
| Cc1nc(CSc2ccc(C(=O)NNC(=O)c3ccc4c(c3)OCCO4)cc2)cs1 | 95.3% (active) |
| CC(C)(CNC(=O)Nc1nc2c(s1)CCCC2)c1cccs1 | 1.49% |
| O=C(Nc1ncc(Cc2ccccc2Cl)s1)c1cnccn1 | 92.8% (active) |
| O=S(=O)(Nc1ccc(F)cc1)c1cc(Br)ccc1Br | 33.5% |
| CCCCC(CC)CNS(=O)(=O)c1cccc(F)c1 (centres undefined) | 45.9% |
| CC(NC(=O)c1ccc(Br)o1)C1CC2CCC1C2 (centres undefined) | 37.7% |
| Cc1cccc(Cn2c(SC(C)C)nc3c2c(=O)n(C)c(=O)n3C)c1 | 81.2% (active) |
| Cc1ccc(-c2csc(SCC(=O)NC(C)(C#N)C3CC3)n2)cc1 (centres undefined) | 0.22% |
| O=C(c1cccs1)C1CCCN(Cc2nc(COc3ccccc3)no2)C1 (centres undefined) | 83.9% (active) |
| O=C(Nc1ccc2c(c1)CN(Cc1ccc(-n3cccn3)cc1)CC2)c1ccccn1 | inactive |
| CN(Cc1ccc2c(c1)OCO2)c1ccc(C(=O)NC2CC2)cn1 | 12.6% |
| COc1cccc(NC(=O)N2CCc3nc(Nc4cc(Cl)cc(Cl)c4)ncc3C2)c1 | 33.2% |
| FC(F)(F)c1nnc2sc(Cc3cccc4ccccc34)nn12 | 71.8% (active) |
| COc1cccc(-c2ccccc2NC(=O)C2CCN(CC3CCCCC3)CC2)c1 | 89.8% (active) |

| Structure (SMILES) | inhibition |
| --- | --- |
| O=C(O)c1ccccc1CSc1ccc(N2CCCCC2)cc1 | 34.9% |
| O=C(NC1CCCC1)c1ccc(Br)o1 | -20.8% |
| Cc1c(-c2cccc(NC(=O)Nc3ccccc3)c2)nc2ncccn12 | 18.8% |
| O=C(C=Cc1cccs1)NC12CC3CC(CC(C3)C1)C2 | inactive |
| C=CCn1c(SCCCC)nc(O)cc1=O | 33.7% |
| O=[N+]([O-])c1c(Sc2nnnn2-c2ccccc2)nc2sccn12 | 99.2% (active) |
| CN(CC(F)(F)C(F)F)S(=O)c1ccc2ccccc2c1 (centres undefined) | 49% |
| N#Cc1nc(NC(=O)c2ccc(N3CCCC3)c(F)c2)[nH]c1C#N | 70.6% (active) |
| FC(F)(F)c1cccc(N2CCC(N=Cc3ccccc3C(F)(F)F)=N2)c1 | 50.2% (active) |
| Fc1ccc(-c2csc(SCc3nnc(-c4ccc(F)cc4)o3)n2)cc1 | 69.3% (active) |
| O=c1c(C=NCc2ccco2)c(NCc2ccco2)nc2ccccn12 | 88.3% (active) |
| O=C(Nc1nc2c(s1)CCN(Cc1ccccc1)C2)c1cccc(F)c1 | 21.5% |
| NC(Cc1ccc(Cl)cc1)c1csc(Nc2nccc(C(F)(F)F)n2)n1 (centres undefined) | 63.1% (active) |
| Cc1ccc(-c2cnn3c(NCCOCCO)cc(C(C)(C)C)nc23)cc1 | -3.38% |
| NC(=O)c1ccc(CN2CCCc3cc(F)cc(F)c32)cc1 | 17.5% |
| Cc1nc2scc(-c3cccs3)c2c(=S)[nH]1 | 85.4% (active) |
| Clc1ccc(-c2nc(NCCN3CCOCC3)c3ccc(Cl)cc3n2)cc1 | 47.7% |
| O=C(c1ccc(C(F)(F)F)c(F)c1)N1CCC(Cc2ccc(-n3cccc3)cc2)CC1 | 63.9% (active) |
| Cc1ccc(CSc2nc(CC(=O)NCc3ccco3)cs2)cc1 | 90.2% (active) |
| CNc1ccc(C(=O)N2CCOC(COc3ccc(Cl)c(C)c3)C2)cc1 (centres undefined) | 53% (active) |
| Cn1nc(C(=O)Nc2ccc(-c3nccs3)cc2)ccc1=O | 85.9% (active) |
| CC(C)CCC(=O)C(C#N)c1nnc(-c2ccccc2)n1C (centres undefined) | 85.2% (active) |
| S=c1[nH]nc(-c2cc(-c3cccs3)nc3ccccc23)o1 | inactive |
| CC(C)CCC(C)NC(=O)c1cc(O)cs1 (centres undefined) | 37.3% |
| COc1ccc(-n2nc3ccc(N)cc3n2)cc1 | -45% |
| O=C(CN1CCc2ccccc21)NC(=O)NCc1ccccc1 | 20.7% |
